# p53null 39C tox = qHTS Screen for Compounds that Selectively Target Cancer Cells with p53 Mutations: Cytotoxicity of p53 Null Cells at the Nonpermissive Temperature | Potency, µM (doses to about 46.1 µM), for the others: top-dose activity, negative = cell killing, actives largely listed as cytotoxic | H1299 p53-null (neo) cells, 39C, ATPlite viability, 24 h | actives 0.97% (n = 55,000);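 also: 0% = DMSO only and -100% = full killing by 100 µM tamoxifen; nearly all actives have a fitted effect of over 50% in size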
#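 Cells seeded at 600/well, 37C overnight. Compound added (up to 46 uM), plates shifted to 39C for 24 hr. ATPlite added, luminescence read after 20 min at room temperature.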
# S16 viability = Cell viability qHTS assay in S16 Pmp22-F2sN cells; actives 0.48% (n = 43,000); Potency, µM (doses to about 57.5 µM), for the others: at the highest dose activity change, negative = cytotoxicity, actives largely listed as cytotoxic; S16 Pmp22-F2sN Schwann cells viability, CellTiter-Glo, 24 h; also: nearly all actives have a fitted effect of over 65% in size
#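 Rat S16 Schwann reporter line, 24 h treatment with library compounds delivered at 23 nL per well. Cell viability by CellTiter-Glo luminescence.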
# mTORC1 inh = Acumen qHTS Assay for Inhibitors of the mTORC1 Signaling Pathway in MEF (Tsc2-/-, p53-/-) Cells: Sytravon; Potency, µM (titrated, usually from 38.3 µM), for the others: at the top dose activity change, negative = inhibition, actives largely listed as inhibitors; Tsc2-/- p53-/- MEF, phospho-rpS6 immunofluorescence/PI, 24 h; actives 0.78% (n = 44,000);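 also: plate controls were DMSO for no effect and rapamycin for full effect; nearly all actives have a fitted effect of over 50% in size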
#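 Plate MEFs (Tsc2-/-, p53-/-, empty vector) in DMEM/10% FBS; after 24 h add compound, incubate 24 h at 37 degree Celsius; fix in PFA/TX-100, block, stain phospho-rpS6 and 10 uM PI; scan at 488 nm; report % positive cells.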
# SKOV3 invasion = Primary qHTS assay for Inhibitors of ovarian cancer metastasis using an organotypic tumor microenvironment (TME) model. Potency, µM (top dose mostly 45.8 µM), without a hit: at the highest dose activity change, negative = inhibition, most hits filed as inhibitors. actives 0.1% (n = 46,000). AID 1963576, 2024. SKOV3ip1-GFP adhesion/invasion on 3D omental model, fluorescence;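 also: plate controls were DMSO wells for no effect and tomatine positive control wells for full effect; nearly all actives have a fitted effect of over 65% in size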
#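 Adhesion/invasion was scored as fixed GFP-labeled SKOV3ip1 cell counts (488/509 nm), normalized to DMSO and tomatine controls. Cancer cells in serum-free medium, with four compound doses (0.36-46 umol/L), sat 2 hr at RT then 16 hr at 37 C on a 48 hr fibroblast/mesothelial/ECM culture.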
# PMP22 txn prim = Cell-based coincidence reporter assay to measure PMP22 gene transcription in S16 Pmp22-F2sN cells - Primary screen | actives 2% (n = 43,000) | Potency, µM (series often up to 57.5 µM), without a hit: top-dose activity change, negative = inhibition, actives largely listed as inhibitors | S16 Pmp22-F2sN Schwann cells (luciferase reporters placed in the Pmp22 gene), FLuc/NLuc coincidence luminescence, 24 h; active = clear falling dose curves in both reporters; inconclusive = both reporters move, but less clearly or upward; inactive = either reporter flat; the % is the NLuc reporter signal
#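 Transcriptional readout in edited S16(c9) cells: two luciferases reported from the Pmp22 locus, measured in turn after 24 h compound incubation.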
# p53null 32C kill = qHTS Screen for Compounds that Selectively Target Cancer Cells with p53 Mutations: Cytotoxicity of p53 Null Cells at the Permissive Temperature; actives 0.62% (n = 55,000); H1299-neo p53 null cells, ATP luminescence, 24 h, 32C; Potency, µM (doses to about 46.1 µM), for the others: top-dose activity change, negative = cytotoxicity, actives largely listed as cytotoxic;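 also: 0% = DMSO only and -100% = full killing by 100 µM tamoxifen; nearly all actives have a fitted effect of over 55% in size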
#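 Cells lacking p53 (H1299-neo) are plated at 600 per well and allowed to settle overnight at 37C. Test compounds (up to 46 uM) are added and held 24 hours at 32C, then ATP is quantified by luminescence.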
# The depositor's hits bear a star; i = inactive; ? = inconclusive; nt = no result given. The list is not random: actives were taken first. Their share in the collection is about 3.1%. Unless noted, calls follow the shape of the dose curve; as a rule, active = well fitted curve in the direction sought with a large enough effect; inconclusive = small, poorly fitted or top-dose-only effect, or another doubt; inactive = no such curve, though single readings can be large; an effect the other way counts as inactive or inconclusive. Unless noted, % is scaled to controls: 0 for no effect and ±100 for the full control effect; potency is read from the fitted curve at half-maximal effect.
SMILES,p53null 39C tox,S16 viability,mTORC1 inh,SKOV3 invasion,PMP22 txn prim,p53null 32C kill
Cc1ccccc1OCCn1c(CCNC(=O)C(C)C)nc2ccccc21,7.8%,nt,nt,nt,nt,nt
Cc1ccnc(NC(c2ccccc2F)c2ccc3cccnc3c2O)c1 (configuration not stated),?,?,?,i,?,-27.7%
CCCn1c(=O)c2[nH]c(-c3cnn(Cc4cccc(C(F)(F)F)c4)c3)nc2n(CC)c1=O,nt,nt,nt,2.9%,nt,nt
COc1cc(C2c3c(-c4cc(C)ccc4O)n[nH]c3C(=O)N2Cc2ccco2)cc(OC)c1OC (configuration not stated),5.5%,18.8%,8.2%,3.9%,-12.1%,25.9%
CO[C@@H]1C(N(C)C(=O)c2ccccc2)C[C@H]2O[C@]1(C)n1c3ccccc3c3c4c(c5c6ccccc6n2c5c31)C(=O)NC4=O (some centres not stated),nt,nt,nt,-8.0%,nt,nt
COc1cc(C(C)C)c(Oc2cnc(NC(CO)CO)nc2N)cc1I,nt,nt,nt,-8.1%,nt,nt
O=C(c1ccc(CS(=O)c2ccccc2Cl)o1)N1CCN(c2cccc(Cl)c2)CC1 (configuration not stated),?,-8.8%,?,i,?,-21.8%
CCOc1cc(CNCCSc2nnnn2C)ccc1OCc1ccc(Cl)cc1Cl,15.8µM*,?,?,?,?,?
Cc1cc(-c2ccc(C)c(S(=O)(=O)Nc3ccccc3C(F)(F)F)c2)on1,11.2µM*,-2.9%,-7.7%,i,-85.4%,?
O=C(CSc1nncn2c1cc1occc12)Nc1ccc(F)c(Cl)c1,-20.3%,-2.7%,-15.2%,3.7%,-26.0%,0.6%
O=C(CSCc1cc(=O)c2ccccc2[nH]1)Nc1cccc(C(F)(F)F)c1,-5.5%,2.7%,0.5%,11.4%,3.3%,-7.6%
Cc1ccc(-n2ncc3c(NC4CCCC4)ncnc32)cc1,?,-15.6%,4.9%,0.5%,0.5%,7.94µM*
CCOc1ccc(/C=C/C(=O)Nc2ccc3nc(N(CC)CC)cc(C)c3c2)cc1OC,2.5%,?,13.1µM*,?,?,5.6%
CC(C=CC=C(C)C=CC1=C(C)CCCC1(C)C)=CC=CC=C(C)C=CC=C(C)C=CC1=C(C)CCCC1(C)C,nt,nt,nt,-3.4%,nt,nt
CCN1CCc2c(sc(-n3cccc3)c2C(C)NC(=O)Nc2ccc(Br)cc2)C1 (configuration not stated),-9.1%,-1.0%,-2.8%,?,?,-1.5%
CSc1ccc(/C=C/c2nc3ccccc3n2S(=O)(=O)c2ccc(F)c(C)c2)cc1,10µM*,?,-8.7%,-0.5%,?,7.94µM*
O=S(=O)(Nc1cccc(Cl)c1)c1ccc2[nH]c3c(c2c1)CCCCCC3,?,?,-17.9%,-0.2%,?,10µM*
CCOC(=O)/C(C#N)=C/c1ccc(-c2ccc(Br)cc2)o1,-10.9%,nt,-3.8%,i,nt,-10.5%
Cc1ccc(-n2c(=O)c3ccc(C(=O)NCc4ccco4)cc3n(Cc3ccc(Cl)cc3)c2=O)cc1,?,?,11.7µM*,-0.4%,?,-10.5%
Cc1ccc(CSc2nc3ccncc3n2Cc2nc(-c3ccccc3C)oc2C)cc1,6.31µM*,?,-6.8%,44.3%,?,7.94µM*
CCc1ccccc1NC(=O)Cn1c(=O)c2cccn2c2ccc(F)cc21,-4.5%,5.7%,-8.1%,i,-4.3%,5.0%
CCc1ccc(CNC(=O)C2CCCN(c3nnc(C)c4c(C)n(-c5ccc(OC)cc5)nc34)C2)cc1 (configuration not stated),?,?,-0.7%,?,?,25.1µM*
COc1ccc(-c2cn3cccnc3n2)cc1NC(=O)Nc1cc(C)ccc1C,15.8µM*,?,-17.7%,?,?,?
O=c1ccn([C@@H]2O[C@H](CO)[C@H](O)[C@@H]2F)c(=O)[nH]1,nt,nt,nt,2.3%,nt,nt
C[C@]12CC[C@@H]3c4ccc(O)cc4CC[C@H]3[C@H]1[C@@H](O)[C@@H](O)[C@H]2O,nt,nt,nt,6.9%,nt,nt
SMILES,p53null 39C tox,S16 viability,mTORC1 inh,SKOV3 invasion,PMP22 txn prim,p53null 32C kill
CCOC(=O)c1ccc(Nc2nc(C(=O)OCC)nc3ccccc23)cc1,-6.2%,22.6%,-16.1%,-0.9%,?,-6.2%
COc1ccc(C2c3c(-c4ccccc4O)n[nH]c3C(=O)N2CCc2ccccc2)cc1 (configuration not stated),?,?,?,i,?,44.3%
Cc1cc(-c2ccc(CC(=O)Nc3ccc(-c4cccnc4)cc3)cc2)ccn1,nt,nt,nt,-11.8%,nt,nt
CCN(Cc1ccccc1)C(=O)Cn1c(=O)n(-c2cccc(C)c2)c(=O)c2c1c1cc(OC)ccc1n2C,4.6%,17.2%,6.8%,-1.9%,?,14.1%
COc1ccc(S(=O)(=O)Nc2cccc(-c3ccc(N4CCCCC4)nn3)c2)cc1F,20µM*,nt,-1.4%,-10.5%,nt,12.6µM*
CCn1c(C)cc(/C=C2/SC(=S)NC2=O)c1C,nt,nt,nt,nt,nt,17.8µM*
Cc1cccc(OC(=O)c2cc(-c3ccc4c(c3)OCCO4)on2)c1,25.1µM*,-5.6%,-2.0%,i,-12.7%,?
COc1ccc(C(=O)Nc2cccc(-c3cn4ccsc4n3)c2)cc1OC,12.6µM*,-1.2%,?,i,?,?
CCOc1ccc(/C=C/c2nc3ccccc3n2S(=O)(=O)c2cccc(Cl)c2)cc1,6.31µM*,?,-1.0%,-14.4%,?,12.6µM*
Nc1ccc2nc(-c3cccs3)[nH]c2c1,-20.4%,nt,nt,nt,nt,?
O=C(C=CC=Cc1ccc2c(c1)OCO2)N1CCCCC1,nt,nt,nt,-25.2%,nt,nt
C=CCn1c(C)cc(C(=O)COC(=O)[C@@H](NC(=O)c2ccccc2Cl)C(C)C)c1C,nt,nt,nt,nt,nt,11.2µM*
CC(C)c1ccc(OC(=O)c2cc(-c3ccc4c(c3)OCCO4)on2)cc1,31.6µM*,1.7%,-4.1%,0.6%,-9.4%,12.6µM*
COc1ccc(Cl)cc1C1CC(=O)Nc2cc3c(cc21)OCCO3 (configuration not stated),?,?,?,-7.6%,2.47µM*,7.9%
CCc1cc(C(C)=NOCc2ccc(C3CCCCC3)c(C(F)(F)F)c2)ccc1CN1CC(C(=O)O)C1,nt,nt,nt,-2.6%,nt,nt

# Assay outcomes as filed in PubChem.
